These results are taken from the supplement of paper PMC8253809.

Each structure is given as a SMILES string.

The first test concerns SUDIPGVI (diffuse intrinsic pontine glioma line)
The experiment in a line: growth inhibition (% activity, log2 RLU normalised to DMSO / staurosporine); higher = more growth inhibition. To be noted: 33 µM. Summed up: (§1)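 On Geltrex-coated 384-well plates, pHGG cell lines and H9-derived neural stem cells were grown with approved drugs pinned in at a single final concentration of about 33 μM, in triplicate, for 7 days at 37 °C, 5% CO2. Per-plate normalisation of log2-transformed CellTiter-Glo luminescence to % activity between solvent and positive control wells followed. Each growth-inhibition value is the median over the replicates.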
As to `Cc1cc2c(s1)Nc1ccccc1N=C2N1CCN(C)CC1`, the growth inhibition was 3.75%.

For the compound `OC(Cn1cncn1)(Cn1cncn1)c1ccc(F)cc1F`, the growth inhibition is 1.91%. Same read-out and setting: the same measure for `CC(C)C[C@H](NC(=O)[C@H](Cc1ccccc1)NC(=O)c1cnccn1)B(O)O`: 56.3%; for `Clc1ccccc1CN1CCc2sccc2C1`: 3.23%. The same measure, in the same setting: the same measure for `CNC(CC(C)C)C(=O)NC1C(=O)NC(CC(N)=O)C(=O)NC2C(=O)NC3C(=O)NC(C(=O)NC(C(=O)O)c4cc(O)cc(O)c4-c4cc3ccc4O)C(O)c3ccc(c(Cl)c3)Oc3cc2cc(c3OC2OC(CO)C(O)C(O)C2OC2CC(C)(N)C(O)C(C)O2)Oc2ccc(cc2Cl)C1O` (centres undefined): -4.84%; for `Nc1ccc(S(=O)(=O)Nc2ncccn2)cc1`: 1.02%. For the compound `COC1=C(OC)C(=O)C(CCCCCCCCCCO)=C(C)C1=O`, the growth inhibition worked out at 3.24%.

Turning to `C=C[C@H]1CN2CC[C@H]1C[C@H]2[C@H](O)c1ccnc2ccc(OC)cc12`, the growth inhibition was found to be 4.23%. Consider `COC(=O)C1=C(C#N)NC(C)=C(C(=O)OC(C)C)C1c1cccc([N+](=O)[O-])c1` (centres undefined), for which the growth inhibition is -1.47%. The same measure, in the same setting: for `CS(=O)(=O)c1ccc(C(=O)Nc2ccc(Cl)c(-c3ccccn3)c2)c(Cl)c1` the value was 4.38%; for `N=C(N=C(N)N)N1CCOCC1`, 2.92%.

As to `CCOC(=O)c1c(CSc2ccccc2)n(C)c2cc(Br)c(O)c(CN(C)C)c12`, the growth inhibition was -8.38%.

`CCC[C@H](N[C@@H](C)C(=O)N1[C@H](C(=O)O)C[C@@H]2CCCC[C@@H]21)C(=O)OCC`: the growth inhibition was found to be 1.95%. Same read-out and setting: for `CC(=O)OCC(=O)[C@@]12N=C(C)O[C@@H]1C[C@H]1[C@@H]3CCC4=CC(=O)C=C[C@]4(C)[C@H]3[C@@H](O)C[C@@]12C` the value was -1.31%; for `CCCNC(C)C(=O)Nc1c(C)csc1C(=O)OC` (centres undefined), 2.98%; for `Clc1ccc(C(Cn2ccnc2)OCc2csc3c(Cl)cccc23)c(Cl)c1` (centres undefined), 1.94%. Same read-out and setting: the same measure for `COc1ccccc1OCCNCC(O)COc1cccc2[nH]c3ccccc3c12` (centres undefined): 5.96%; for `O=C1O[C@H]([C@@H](O)CO)C([O-])=C1O.[Na+]`: -6.63%; for `CC(C)NCC(O)c1ccc(NS(C)(=O)=O)cc1` (centres undefined): 2.59%. On the same count and under the same terms, for `Cn1nnc2c(C(N)=O)ncn2c1=O` the value was 0.031%; for `O=C(Nc1cccc2c(=O)cc(-c3nnn[nH]3)oc12)c1ccc(OCCCCc2ccccc2)cc1`, 1.62%; for `CN1CCC(=C2c3ccccc3CCc3sccc32)CC1`, -0.736%. For `Clc1ccc(CCC(Cn2ccnc2)Sc2c(Cl)cccc2Cl)cc1` (centres undefined), the growth inhibition came out at 4.83%.

Turning to `COC(=O)[C@@H]1CC2=CC(=O)CC[C@]2(C)[C@@]23O[C@@H]2C[C@@]2(C)[C@@H](CC[C@@]24CCC(=O)O4)[C@H]13`, the growth inhibition came out at 1.05%.

A further test relates to SUDIPGXIII (diffuse intrinsic pontine glioma line)
Described as above. To be noted: 33 µM. Summed up: as §1
`C[C@]12C=CC(=O)C=C1CC[C@H]1[C@@H]3C[C@@H](O)[C@](O)(C(=O)CO)[C@@]3(C)C[C@H](O)[C@@]12F`: the growth inhibition came out at 1.54%.

`NCCC(O)(P(=O)(O)O)P(=O)(O)O`: the growth inhibition turned out to be 0.475%.

Take `CCC[C@@H]1C[C@@H](C(=O)N[C@@H]([C@H]2O[C@H](SC)[C@H](OP(=O)(O)O)[C@@H](O)[C@H]2O)[C@H](C)Cl)N(C)C1`: the growth inhibition came out at 0.327%. Still for that read-out and setting: for `CC(C)[C@H](N)C(=O)OCC(CO)OCn1cnc2c(=O)[nH]c(N)nc21` (some centres undefined) the value was 1.45%. Still for that read-out and setting: the same measure for `Nc1ccc(S(=O)(=O)Nc2ccccn2)cc1`: -1.65%; for `CCCCCCCCCCCCCCCCO`: 1.46%. The same measure, in the same setting: the same measure for `CC(CN(C)C)CN1c2ccccc2CCc2ccccc21` (centres undefined): -0.414%; for `NCCCC[C@H](N[C@@H](CCc1ccccc1)C(=O)O)C(=O)N1CCC[C@H]1C(=O)O`: -4.08%; for `CC(N)C12CC3CC(CC(C3)C1)C2` (centres undefined): -0.4%. As to `CCCCCN(C)CCC(O)(P(=O)(O)O)P(=O)(O)O`, the growth inhibition turned out to be 0.0777%. Still for that read-out and setting: for `CSc1ccc2c(c1)N(CCC1CCCCN1C)c1ccccc1S2` (centres undefined) the value was 0.0949%; for `CN/C(=N\CCSCc1nc[nH]c1C)NC#N`, 0.0177%; for `CN[C@@H]1[C@H](O[C@H]2[C@H](O[C@H]3[C@H](O)[C@@H](O)[C@H](N=C(N)N)[C@@H](O)[C@@H]3N=C(N)N)O[C@@H](C)[C@]2(O)C=O)O[C@@H](CO)[C@H](O)[C@H]1O`, 0.85%.

In the case of `COc1cc2c(cc1O)CC[C@@H]1[C@@H]2CC[C@]2(C)[C@@H](O)CC[C@@H]12`, the growth inhibition amounted to 1.78%. Same read-out and setting: for `CC(C)C[C@H](NC(=O)[C@H](O)[C@H](N)Cc1ccccc1)C(=O)O` the value was 0.189%. Still for that read-out and setting: the same measure for `CC=CC1=C(C(=O)O)N2C(=O)[C@@H](NC(=O)[C@H](N)c3ccc(O)cc3)[C@H]2SC1`: -12.4%. Still for that read-out and setting: the same measure for `Cc1cc2c(s1)Nc1ccccc1N=C2N1CCN(C)CC1`: -0.29%; for `OC(Cn1cncn1)(Cn1cncn1)c1ccc(F)cc1F`: 0.862%. As for `CC(C)C[C@H](NC(=O)[C@H](Cc1ccccc1)NC(=O)c1cnccn1)B(O)O`, the growth inhibition came out at 69.9%.

For the compound `Clc1ccccc1CN1CCc2sccc2C1`, the growth inhibition turned out to be 1.33%.

Turning to `CNC(CC(C)C)C(=O)NC1C(=O)NC(CC(N)=O)C(=O)NC2C(=O)NC3C(=O)NC(C(=O)NC(C(=O)O)c4cc(O)cc(O)c4-c4cc3ccc4O)C(O)c3ccc(c(Cl)c3)Oc3cc2cc(c3OC2OC(CO)C(O)C(O)C2OC2CC(C)(N)C(O)C(C)O2)Oc2ccc(cc2Cl)C1O` (centres undefined), the growth inhibition was -0.803%. On the same count and under the same terms, for `Nc1ccc(S(=O)(=O)Nc2ncccn2)cc1` the value was -2.51%; for `COC1=C(OC)C(=O)C(CCCCCCCCCCO)=C(C)C1=O`, 2.03%; for `C=C[C@H]1CN2CC[C@H]1C[C@H]2[C@H](O)c1ccnc2ccc(OC)cc12`, -0.182%. Still for that read-out and setting: for `COC(=O)C1=C(C#N)NC(C)=C(C(=O)OC(C)C)C1c1cccc([N+](=O)[O-])c1` (centres undefined) the value was 1.7%.

For `CS(=O)(=O)c1ccc(C(=O)Nc2ccc(Cl)c(-c3ccccn3)c2)c(Cl)c1`, the growth inhibition was -0.808%. Same read-out and setting: the same measure for `N=C(N=C(N)N)N1CCOCC1`: -0.103%. On the same count and under the same terms, the same measure for `CCOC(=O)c1c(CSc2ccccc2)n(C)c2cc(Br)c(O)c(CN(C)C)c12`: 3.61%.

With `CCC[C@H](N[C@@H](C)C(=O)N1[C@H](C(=O)O)C[C@@H]2CCCC[C@@H]21)C(=O)OCC`, the growth inhibition was found to be 0.674%. Still for that read-out and setting: the same measure for `CC(=O)OCC(=O)[C@@]12N=C(C)O[C@@H]1C[C@H]1[C@@H]3CCC4=CC(=O)C=C[C@]4(C)[C@H]3[C@@H](O)C[C@@]12C`: -1.39%; for `CCCNC(C)C(=O)Nc1c(C)csc1C(=O)OC` (centres undefined): -0.525%; for `Clc1ccc(C(Cn2ccnc2)OCc2csc3c(Cl)cccc23)c(Cl)c1` (centres undefined): 5.27%. For `COc1ccccc1OCCNCC(O)COc1cccc2[nH]c3ccccc3c12` (centres undefined), the growth inhibition came to 2.05%. On the same count and under the same terms, for `O=C1O[C@H]([C@@H](O)CO)C([O-])=C1O.[Na+]` the value was 2.95%; for `CC(C)NCC(O)c1ccc(NS(C)(=O)=O)cc1` (centres undefined), -1.17%; for `Cn1nnc2c(C(N)=O)ncn2c1=O`, -1.62%.

In the case of `O=C(Nc1cccc2c(=O)cc(-c3nnn[nH]3)oc12)c1ccc(OCCCCc2ccccc2)cc1`, the growth inhibition is 2.22%. Same read-out and setting: the same measure for `CN1CCC(=C2c3ccccc3CCc3sccc32)CC1`: 1.69%. The same measure, in the same setting: for `Clc1ccc(CCC(Cn2ccnc2)Sc2c(Cl)cccc2Cl)cc1` (centres undefined) the value was 11.4%; for `COC(=O)[C@@H]1CC2=CC(=O)CC[C@]2(C)[C@@]23O[C@@H]2C[C@@]2(C)[C@@H](CC[C@@]24CCC(=O)O4)[C@H]13`, 0.0503%.
